Screens as filed in PubChem BioAssay.
Mtb UGM inh – M. tuberculosis UGM enzyme inhibitors, primary screen, biochemical, fluorescence polarization, single point; UDP-galactopyranose mutase (Mycobacterium tuberculosis (strain ATCC 25618 / H37Rv)), …; purified UGM, fluorescence polarization probe displacement; inhibition, % at 10 µM; 320,000 tested, 0.06% active; AID 504406, 2011; in the data active means inhibition above about 10%, passing the limit was not always enough
Target sequence (P9WIQ1 whole entry, looked up): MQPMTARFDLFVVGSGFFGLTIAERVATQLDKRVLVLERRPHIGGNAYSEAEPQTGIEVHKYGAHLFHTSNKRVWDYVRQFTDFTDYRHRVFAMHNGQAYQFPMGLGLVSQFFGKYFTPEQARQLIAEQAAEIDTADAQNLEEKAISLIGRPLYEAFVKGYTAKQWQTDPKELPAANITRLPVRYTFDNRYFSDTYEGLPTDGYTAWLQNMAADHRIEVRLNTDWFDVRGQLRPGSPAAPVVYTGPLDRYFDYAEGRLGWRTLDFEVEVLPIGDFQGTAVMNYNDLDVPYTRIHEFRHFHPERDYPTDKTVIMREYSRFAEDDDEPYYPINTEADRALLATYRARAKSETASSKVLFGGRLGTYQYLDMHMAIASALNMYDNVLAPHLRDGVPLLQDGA
Rv3671c protease – Rv3671c serine protease inhibitors, primary screen, biochemical, fluorescence polarization, M. tuberculosis H37Rv | inhibition, % at 5.96 µM | AID 2606, 2010 | 320,000 tested, 0.048% active; in the data active means inhibition above about 38%;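 further: extracellular domain of Rv3671c used as enzyme; 0% = enzyme with DMSO and 100% = no enzyme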
GDH-TPI counter-1 – GDH-TPI coupling enzyme inhibitors, primary screen, artefact control for M. tuberculosis FBA inhibitor project, biochemical, absorbance, full deck | GDH-TPI coupled enzyme counterscreen, NADH absorbance | inhibition, % at 4.8 µM | 360,000 tested, 1.2% active; in the data active means inhibition above about 30%;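 further: 0% = DMSO wells and 100% = wells lacking the enzyme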
RecA intein inh – Mtb RecA intein splicing inhibitors, primary screen, biochemical, fluorescence, HTS; Protein RecA (Mycobacterium tuberculosis (strain ATCC 25618 / H37Rv)), P9WHJ3; cell-free RecA intein splicing; inhibition, % (test concentration not listed); 290,000 tested, 0.75% active; in the data active means inhibition above about 30%;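 further: 0% = vehicle wells and 100% = reference inhibitor control wells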
Mtb betalactam – beta-lactam sensitization of Mtb H37Rv, H37Rv | M. tuberculosis H37Rv growth with meropenem, percent inhibition | inhibition, % at 25 µM | 330,000 tested, 0.27% active; call rule not given here;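 further: growth measured after seven days incubation then overnight dye step; 0% = bacteria only wells and 100% = bacteria with antibiotic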
FBA Mtb inh – Mtb FBA enzyme inhibitors, primary screen, biochemical, fluorescence, strain H37Rv; purified M. tuberculosis FBA, fluorescence read-out; inhibition, % at 1 µM; 360,000 tested, 2.3% active;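 further: 0% = vehicle and 100% = reference inhibitor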
Mtb FBA inh conf – M. tuberculosis aldolase blockers, biochemical, fluorescence, strain H37Rv, confirmation; 5,600 tested, 78% active; shares compounds with FBA Mtb inh; AID 651616, 2012; purified M. tuberculosis FBA, fluorescence read-out; inhibition, % at 1 µM;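 further: 0% = vehicle wells and 100% = reference inhibitor wells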
GDH-TPI counter-2 – GDH-TPI coupling enzyme inhibitors, artefact control for M. tuberculosis FBA inhibitor project, biochemical, fluorescence, high throughput | GDH-TPI coupled enzyme counterscreen | 5,600 tested, 81% active | inhibition, % at 1 µM | AID 652141, 2013 | shares compounds with FBA Mtb inh; in the data active means inhibition above about 10%
Numbers without * were called inactive; / = no result given; + = active, no number. Compounds with a hit are over-represented: about 4% of the library has one in this group of screens. Unless noted, no stated cut-off is given here; in the data, active means inhibition above about 27%; inactive means the rest.

SMILES	Mtb UGM inh	Rv3671c protease	GDH-TPI counter-1	RecA intein inh	Mtb betalactam	FBA Mtb inh	Mtb FBA inh conf	GDH-TPI counter-2
C=C(C)COc1ccc2c(C)c(CC(=O)OC)c(=O)oc2c1C	0.6	-9.4	30.1	/	7.9	89.0*	76.1*	62.3*
O=C(CC1C(=O)NCCN1CC1CCCCC1)NCc1cccc(F)c1F (configuration not stated)	2.0	-0.1	5.2	2.9	-5.1	1.1	/	/
CSc1ccc(/C=C/C(=O)OCC(=O)NC(C)C)cc1	-0.8	9.8	19.6	12.9	4.3	57.9*	98.2*	93.2*
CCC1(CC)Cc2ccccc2-c2nc(NCCCO)[nH]c(=O)c21	-1.1	0.5	7.7	2.9	3.8	58.6*	+	+
COc1ccc(NS(=O)(=O)c2ccc(O)c(C(=O)OCC(=O)NC(C)C3CC4CCC3C4)c2)cc1 (configuration not stated)	-0.8	-1.9	15.8	3.9	-0.4	1.5	/	/
O=c1c2nncn2c2cc(C(F)(F)F)ccc2n1CCNc1ncc(C(F)(F)F)cc1Cl	3.6	-3.8	2.5	3.0	-1.0	0.2	/	/
Cc1cc(N2CCOCC2)nc2ccc(NC(=S)NC(C)C)cc12	6.2	-1.2	7.9	-11.7	11.2	36.6*	108.2*	96.0*
COc1ccc(-c2nc(C#N)c(NCCc3ccccc3)o2)cc1	0.7	8.9	12.7	-1.0	-3.2	79.8*	36.6*	26.3*
O=S(=O)(Cc1ccccc1)N1CCC(N2CCN(c3ccccc3)CC2)CC1	0.6	0.1	4.9	0.0	-4.5	-2.4	/	/
Cc1ccc(S(=O)(=O)Nc2ccccc2C(=O)NCc2cccnc2)cc1	-0.9	-4.7	-2.2	-3.2	3.8	50.6*	58.7*	47.9*
Cc1ccc(NC(=O)c2cc(S(=O)(=O)N3CCCCC3)ccc2N2CCOCC2)c(C)c1	/	/	5.4	/	/	-2.2	/	/
CCOc1ccccc1-c1nc2c([nH]1)c(=O)n(C)c(=O)n2C	2.1	-2.7	16.8	1.2	-5.4	39.2*	94.1*	82.1*
Cc1onc(-c2c(F)cccc2Cl)c1C(=O)Nc1nnc(-c2ccccc2)s1	4.2	5.7	22.0	2.4	6.6	19.3	/	/
Cn1c(=O)c2[nH]c(C3CCC3)nc2n(C)c1=O	/	/	3.2	/	/	3.7	/	/
CC(C)n1ncc2c(C(=O)NCC(=O)Nc3ccccc3Br)cc(C3CC3)nc21	0.2	-6.7	4.6	/	13.5	29.6*	-2.5	0.3
C#CCOC(=O)CCCN1C(=O)c2cccc3cccc(c23)C1=O	/	/	22.1	/	/	32.4*	156.3*	121.1*
COc1ccc(CN2C[C@@H](CO)O[C@@H](n3cnc4c(N5CCCC5)ncnc43)C2)cc1	/	/	14.6	/	/	0.5	/	/
CCOC(=O)c1cc(-c2cc3ccccc3o2)nc2c1c(=O)[nH]c(=O)n2CCOC	0.0	-7.6	4.8	-54.7	28.7	45.8*	2.2	1.4
COc1cccc(C(=O)Nc2ccc3[nH]ncc3c2)c1OC	5.8	14.0	4.3	4.2	-0.8	2.6	/	/
CC1=C(C(=O)N2CCOCC2)C(c2ccccc2F)C2=C(CC(C)(C)CC2=O)N1 (configuration not stated)	-0.8	5.1	0.0	-8.3	-1.7	54.5*	84.0*	73.0*
Cc1cccc(C(=O)N(Cc2ccco2)c2c(N)n(Cc3ccccc3)c(=O)[nH]c2=O)c1	-2.1	-1.6	2.8	/	2.7	-0.3	/	/
CCCCN1CC(N2CCN(CCO)CC2)CS1(=O)=O (configuration not stated)	/	/	/	/	/	-0.1	/	/
